MITF TRPM1 inh: MITF TRPM1 promoter inhibition in SK-MEL-5 cells | SK-MEL-5 TRPM1 promoter luciferase, 24 h | inhibition, % at 12.5 µM | 0.83% of 330,000 active;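 active = mean inhibition across replicates of 60% or more, whatever share of single replicates reaches that level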
LGR2 antag: inhibitors of bursicon-induced Drosophila LGR2 receptor cAMP signaling | HEK293 LGR2, CRE-luciferase, bursicon-stimulated, 4 h | inhibition, % at 9.99 µM | 0.35% of 380,000 active;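 active = drop in luminescence signal, shown as inhibition above about 50% in the replicate tests, limit read from the data, passing the limit was not always enough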;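 also: agonist challenge used bursicon conditioned medium at about half maximal strength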
TWEAK Fn14 block: blocks TWEAK-Fn14 interaction in a reporter cell assay. AID 1159606. TWEAK-stimulated Fn14 reporter cells, luciferase luminescence, 8 h. 2% of 360,000 active. inhibition, % at 10 µM; in the data active = inhibition above about 50%
MITF TRPM1 HTS: activators of MITF-driven TRPM1 promoter activity in SK-MEL-5 cells; AID 588334; 0.75% of 300,000 active; activation, % at 12.5 µM; SK-MEL-5 TRPM1-promoter luciferase, 24 h; % of positive control, neutral wells = 0;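 active = mean activation of at least 80% with every replicate also reaching 80%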;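 also: 0% = neutral control wells and 100% = parthenolide positive control wells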
TROY signal inh: inhibitors of TROY-dependent NF-kB signaling | Q293 LMP1-TROYcd NF-kB luciferase reporter, 4 h | inhibition, % at 10 µM | 0.98% of 360,000 active;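 active = compounds whose plate-normalised and pattern-corrected inhibition of the luciferase reporter signal at the single screening dose is 50% or more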
LMP1 NFkB inh: reduces LMP1-driven NF-kappaB luciferase signal. LMP1-induced NF-kappaB luciferase reporter cells, luminescence. inhibition, % at 12.5 µM. 0.69% of 350,000 active. AID 504558; in the data active = inhibition above about 41%;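 also: 0% = neutral control wells and 100% = reference inhibitor control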
Numbers without * were called inactive; ? = inconclusive; . = not tested or not shown. Only some compounds are listed: those with a hit (about 3% of all), similar ones and a draw of the others.

SMILES	MITF TRPM1 inh	LGR2 antag	TWEAK Fn14 block	MITF TRPM1 HTS	TROY signal inh	LMP1 NFkB inh
O=C(c1cccs1)c1ccc(-c2cccs2)s1	1.0	61.8*	60.9*	-2.7	-6.4	-14.2
Cc1cc2c(cc1C)CSC(c1c(O)ccc3ccccc13)SC2	-0.7	.	75.0*	-3.0	49.2	5.1
CC1CCCN(c2ncnc3c2cnn3-c2ccccc2)C1 (stereo unspecified)	40.7	83.9*	92.5*	-40.4	80.0*	20.1
CCCCn1c(NC(=O)CC)c(C#N)c2nc3ccccc3nc21	7.9	.	-9.0	-3.8	-2.6	6.1
CN1CCN(c2ccc(NC(=O)c3ccc4ccccc4c3)cc2)CC1	11.8	39.8	77.5*	-16.1	64.7*	14.0
CCc1nnc(NC(=O)c2nc(S(=O)(=O)Cc3ccc(C)cc3)ncc2Cl)s1	69.5*	-21.6	95.3*	-71.7	51.1*	10.2
C[C@@H]1CN([C@@H](C)CO)C(=O)c2cc(NC(=O)Nc3ccc(C(F)(F)F)cc3)ccc2O[C@@H](C)CCCCO[C@@H]1CN(C)C(=O)CCCN(C)C	.	6.8	.	.	.	.
C#CCOCCOCCOCCNc1nc(N2CCN(C(=O)CCCCCCCCCCNC(=O)[C@@H](CCC(=O)O)n3cc(CCCCCN)nn3)CC2)nc(N2CCN(C(=O)CCCCCCCCCCNC(=O)[C@H]([C@@H](C)CC)n3cc(CCCCCN)nn3)CC2)n1	-7.3	.	-62.1	8.7	-8.7	5.5
C=CCN=C1NC(CCc2ccccc2)C(C(=O)OC)=C(C)N1Cc1cccc(C(F)(F)F)c1 (stereo unspecified)	.	62.0*	.	.	.	.
Clc1ncnc2c1oc1ccccc12	-8.2	.	-17.8	7.5	-22.0	-36.2
Cn1c(-c2ccc(F)cc2)cnc1SCC(=O)N1CCCc2ccccc21	-18.3	-3.7	-13.8	17.8	6.5	-4.3
C[C@H](CO)N1C[C@H](C)[C@H](CN(C)CC2CC2)Oc2ncc(C#CC3(O)CCCC3)cc2C1=O	.	7.4	.	.	.	.
Cc1c(C(=O)NCc2cccnc2)sc2nc(-c3ccccc3)cn12	.	-58.0	-24.2	.	-40.7	-22.7
Cc1ccc(-n2nc(C)c3cc(C(=O)O)sc32)cc1	0.6	.	86.3*	-2.8	.	-10.2
COc1cc(/C=C(\C#N)c2nc3ccccc3s2)cc([N+](=O)[O-])c1O	17.3	0.3	27.2	-16.1	17.9	-16.8
CCN1C(=O)/C(=C/c2nc3ccccc3c(=O)n2-c2ccccc2)c2ccccc21	17.2	.	58.4*	-17.2	27.1	1.8
COc1cccc(/C=N/NC(=O)c2c(C)nc3ccc(Br)cn23)c1O	67.4*	.	-20.9	-64.8	-5.9	63.5*
CCCNC(=O)c1cc2c(c(-c3cccc(-c4ccncc4)c3)n1)[C@@H](CCO)N(S(=O)(=O)CC)C2	.	-9.3	.	.	.	.
Cn1c(/C=C/c2cccc([N+](=O)[O-])c2)c([N+](=O)[O-])c(=O)n(C)c1=O	48.9	?	57.0*	-49.0	22.4	15.7
Cc1noc(C)c1NC(=O)N(C)C[C@H]1Oc2ccc(NC(=O)Nc3ccc4c(c3)OCO4)cc2CC(=O)N([C@H](C)CO)C[C@@H]1C	.	1.0	.	.	.	.
CCOC(=O)C1=C(COC(=O)COc2ccc(C(C)=O)cc2)NC(=O)NC1C (stereo unspecified)	17.2	1.9	2.9	-14.6	-7.9	-12.2
COc1cccc(C(=O)OCC(=O)Nc2sc3c(c2C(N)=O)CCC3)c1O	18.0	-3.6	5.4	-17.6	-4.2	6.1
COc1ccc(C2(O)CCN(CC(=O)Nc3nc(-c4ccccc4)cs3)CC2)cc1	-1.5	42.0	83.1*	-6.5	45.7	3.9
COCCN1Cc2cccc(C(=O)Nc3ccc4c(c3)OCCO4)c2C1=O	-2.5	0.8	73.7*	-0.3	56.1*	14.3
COCCn1c(C)cc(/C=C2/NC(=O)N(c3cccc(Cl)c3)C2=O)c1C	-17.5	11.6	81.5*	19.1	80.5*	2.3
SMILES	MITF TRPM1 inh	LGR2 antag	TWEAK Fn14 block	MITF TRPM1 HTS	TROY signal inh	LMP1 NFkB inh
CCN(CC)S(=O)(=O)c1cccc(C(=O)N/N=C/c2ccc(O)c(O)c2O)c1	26.8	11.1	-22.9	-17.8	4.1	-11.0
Cc1onc(-c2c(Cl)cccc2Cl)c1C(=O)N1C(C)CCCC1C (stereo unspecified)	-2.0	6.2	3.5	0.6	-0.5	-0.4
Nc1ccc(N(CCO)CCO)cc1	5.6	-15.2	1.6	-2.2	6.3	5.0
CCn1cnc2c(NCCc3cccnc3)nc(C#N)nc21	-2.9	-17.0	5.8	3.7	-3.1	2.8
O=C(C=Cc1cccc(O)c1)c1ccccc1O	-8.6	-16.7	64.5*	9.3	-15.6	18.5
CN1C(=O)c2cc(NC(=O)C3CCOCC3)ccc2OC[C@H]2O[C@H](CC(=O)NCc3ccc4c(c3)OCO4)CC[C@H]21	.	7.0	.	.	.	.
C[C@@H]1CN([C@H](C)CO)C(=O)Cc2cc(NC(=O)C3CC3)ccc2O[C@H]1CN(C)CC1CCCCC1	.	17.3	.	.	.	.
CC1(C)Cc2nc3sc4c(=O)[nH]cnc4c3cc2CS1	-38.9	.	-10.0	41.8	-9.4	-18.2
O=C(Oc1ccc(Cl)c2cccnc12)c1cccc([N+](=O)[O-])c1	19.0	-1.0	21.4	-15.6	5.5	-4.9
CO[C@H]1CC[C@H]2CCN(C)C(=O)[C@H](C)[C@@H](OC)CN(C)C(=O)c3cc(C#N)ccc3OC[C@H]1O2	.	-6.9	.	.	.	.
CCCC(=O)N(Cc1cc(=O)[nH]c2ccccc12)c1ccc(OC)cc1	12.5	5.4	12.3	-12.6	-13.2	17.8
COc1cccc(NC(=O)Nc2nc(-c3ccc(OC)c(OC)c3)cs2)c1	80.3*	?	105.1*	-79.7	69.7*	51.6*
O=C(Nc1ccccn1)c1onc2c1CCCC2	7.4	79.2*	88.9*	-5.7	58.5*	41.0*
C[C@@H]1CCCCO[C@@H](CN(C)Cc2ccc(Cl)c(Cl)c2)[C@H](C)CN([C@@H](C)CO)C(=O)c2cc(NC(=O)Nc3cccc4ccccc34)ccc2O1	.	18.8	.	.	.	.
O=C(CSc1nnc(Nc2ccccc2)s1)Nc1cccc(S(=O)(=O)N2CCCCC2)c1	-6.4	3.0	50.9*	7.2	-1.7	-2.8
Cc1csc(N/N=C/c2c(F)cccc2Cl)n1	-19.4	-50.6	-3.3	18.8	3.5	-18.2
O=C1C(=C2SCCCS2)CC/C1=C\c1ccc(F)cc1	58.8	.	104.0*	-57.9	86.1*	77.4*
CC(C)=CC(O)C/C(C)=C/COc1ccc2ccc(=O)oc2c1 (stereo unspecified)	56.3	.	83.5*	-55.2	8.2	9.1
Cc1cccc(Cc2cnc(N3C(=N)SC(C)C3=O)s2)c1 (stereo unspecified)	8.7	3.3	-27.1	-9.2	67.4*	0.7
C[C@H](CO)N1C[C@H](C)[C@H](CN(C)C(=O)Cc2ccccn2)Oc2ncc(C#CC3CC3)cc2C1=O	.	5.3	.	.	.	.
COc1cc(/C=N\NC(=O)c2ccc(C)nc2)ccc1OC(=O)c1cccc(F)c1	-6.8	-16.9	72.5*	14.1	14.9	0.3
C[C@H](CO)N1C[C@H](C)[C@@H](CN(C)C(=O)c2ccccn2)Oc2cc(C#Cc3ccc(F)cc3)ccc2S1(=O)=O	.	7.6	.	.	.	.
